Screening results: PubChem BioAssay, several laboratories
tim23-1 inh: tim23-1 yeast growth inhibition. S. cerevisiae tim23-1 growth, BacTiter-Glo luminescence, 24 h. inhibition, % at 20 µM. 1.3% of 330,000 active;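 active = growth inhibition of the mutant yeast at or above 50%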;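 also: temperature-sensitive mutant grown at 25 °C; plate controls were DMSO-treated mutant yeast for no effect and medium wells lacking yeast for full effect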
tim10-1 inh: inhibits growth of tim10-1 mutant yeast; S. cerevisiae tim10-1 ts strain growth, BacTiter-Glo, 24 h; inhibition, % at 20 µM; 2.2% of 330,000 active;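 active = inhibition of at least 40%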;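 also: mutant grown at 25 °C; 0% = DMSO wells with yeast and 100% = wells holding no yeast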
NLRP3 yeast inh: inhibitors of NALP3 inflammasome in yeast | AID 2825 | 0.39% of 330,000 active | inhibition, % at 10 µM | Yeast reconstituted NLRP3/ASC/caspase-1, beta-gal luminescence, 24 h;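 active = inhibition of 50% or more; inactive = inhibition below 50%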;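 also: plate controls were induced DMSO wells for no effect and uninduced yeast grown without galactose for full effect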
PfHsp90 set2: reduces growth (ATP signal) of yeast expressing P. falciparum Hsp90; S. cerevisiae expressing PfHsp90, BacTiter-Glo ATP, 48 h; yeast lacking PDR1 and PDR3 efflux regulators; inhibition, % at 9.4 µM; 0.32% of 310,000 active; AID 504621;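 active = every replicate shows inhibition above about 80%, whatever the replicate mean, limit read from the data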;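 also: 0% = DMSO neutral controls and 100% = 20 µM radicicol positive controls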
TIM10 inh: inhibits growth of TIM10 yeast strain; 1.4% of 330,000 active; inhibition, % at 10 µM; AID 463195; S. cerevisiae TIM10 strain growth, BacTiter-Glo luminescence, 24 h;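 active = inhibition of 40% or more at the single tested concentration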;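 also: wild-type TIM10 isogenic control strain grown at permissive 25 °C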
tim10-1 confirm: tim10-1 yeast growth inhibition, confirmed; inhibition, % at 20 µM; 56% of 7,400 active; shares compounds with tim10-1 inh; S. cerevisiae tim10-1 ts strain growth, BacTiter-Glo, 24 h;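 active = inhibition of yeast growth at or above a set limit in either of two repeat tests at 20 µM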;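 also: tim10-1 mutant grown at permissive 25 °C to find synthetic lethal compounds; 0% = DMSO yeast wells and 100% = medium wells without yeast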
Active calls of the source: *; nt = no result given. Sampled rows, rich in hits. Any-hit rate of the full collection: about 3.7%.

SMILES	tim23-1 inh	tim10-1 inh	NLRP3 yeast inh	PfHsp90 set2	TIM10 inh	tim10-1 confirm
C=C[C@@](C)(O)CC[C@@H]1[C@@]2(C)CCCC(C)(C)[C@@H]2CC[C@@]1(C)O	32	42*	29	-21	17	13
CCOC(=O)c1oc2ccc(CNC3CCCCC3)c(Cl)c2c1C	20	41*	27	-5	19	18
CC(C)c1ccc(C2CC(=O)c3cnc(NC(=O)c4ccco4)nc3C2)cc1 (centres undefined)	49	29	14	-6	36	nt
CC(=O)N1CCOc2ccc(S(=O)(=O)NCc3ccc(C)cc3)cc21	21	31	11	-6	-7	nt
O=C(Cc1ccc(S(=O)(=O)N2CCCCC2)s1)Nc1ccc(F)c(F)c1	33	47*	-1	-14	25	28
N/C(=N\OC(=O)Cc1ccccc1)c1ccc([N+](=O)[O-])cc1	30	39	-3	13	20	nt
COC(=O)N1C(=O)[C@@](c2ccccc2)(C2CCCCC2)N1C(=O)OC	-1	50*	-11	-13	-1	45*
CCC(C)(C)C1CCC(=NNC(=S)Nc2ccccc2)CC1 (centres undefined)	37	25	29	-1	28	nt
Cc1ccc2occ(/C=C/C(=O)c3ccccc3O)c(=O)c2c1	38	48*	6	-30	17	33*
O=C(O)CCCc1ccc2ccc3cccc4ccc1c2c34	42	43*	48	-23	19	25
O=C(COc1ccccc1C(=O)O)Nc1ccc(SC(F)F)cc1	7	7	7	-15	1	nt
COc1ccc(NC(=O)CN(C)C(=O)c2cc(CN3C(=O)c4ccccc4C3=O)ccc2OC)cc1	16	13	7	-50	7	nt
O=C(NC(NNc1ccc([N+](=O)[O-])cc1)(C(F)(F)F)C(F)(F)F)c1ccccc1Cl	49	47*	17	nt	33	25
COc1cc(CN2C(=O)C(NC(=O)c3ccco3)(C(F)(F)F)C3=C2CC(C)(C)CC3=O)cc(OC)c1 (centres undefined)	43	47*	12	-34	10	27
Cc1cc(Nc2cccc(Cl)c2)nc(NCc2ccccc2)n1	45	45*	32	-8	8	24
CC(Oc1ccc(Cl)cc1Cl)C(=O)Nc1ccc(S(=O)(=O)Nc2cnc3ccccc3n2)cc1 (centres undefined)	-6	42*	10	nt	-5	15
O=C(c1ccco1)N1N=C(c2cccs2)CC1c1ccco1 (centres undefined)	37	41*	-10	1	20	10
O=C(CNC(=O)c1ccccc1)OCc1nnc(-c2ccccc2)o1	5	-27	9	5	-7	nt
O=C(Nc1ncc2c(n1)-c1ccccc1CC2)c1ccccc1	39	47*	9	-7	12	29
CCC(NC(=O)c1ccc([N+](=O)[O-])cc1[N+](=O)[O-])c1ccccc1 (centres undefined)	9	20	24	-4	-3	nt
CCOC(=O)/C(=N/Nc1ccc(C)cc1)S(=O)(=O)c1ccc(Cl)cc1	13	18	33	11	11	nt
O=C(c1ccccc1)c1c[nH]c2ccccc12	nt	nt	nt	-14	nt	nt
C=CCn1c(SCc2ccccc2C#N)nnc1-c1cc(Br)ccc1O	44	44*	2	-24	5	23
CCC(=O)Nn1cnc2c(c1=O)C1(CCCCC1)Cc1ccccc1-2	33	50*	19	-8	26	37*
O=C(NCCc1ccccc1)c1coc(=O)c(Br)c1	22	15	15	11	15	nt
SMILES	tim23-1 inh	tim10-1 inh	NLRP3 yeast inh	PfHsp90 set2	TIM10 inh	tim10-1 confirm
CC(C)N1CCN(C(=O)c2ccc([N+](=O)[O-])cc2)CC1	7	6	15	nt	8	nt
O=C(Nc1ccccc1C(=O)Nc1ccccc1C(=O)O)c1ccccc1	31	47*	18	-6	9	26
O=C(NC(=O)c1ccncc1)NC(c1ccccc1)c1ccccc1	4	-4	-7	-9	-9	nt
CCOc1ccc2nc(SCC(=O)N(CCOC)c3c(N)n(Cc4ccccc4)c(=O)[nH]c3=O)[nH]c2c1	5	6	24	nt	0	nt
Cc1cccc(/C=N/n2c(COc3ccccc3)n[nH]c2=S)c1	41	43*	35	-20	36	37*
O=S(=O)(Nc1cccc2cccnc12)c1ccc(S(=O)(=O)N2CCCC2)cc1	43	50*	33	-59	39	39*
CCn1c(C)c(C(C)=O)c(N2CCN(c3cccc(Cl)c3)CC2)nc1=S	13	44*	21	-20	9	16
O=S(=O)(NCCSCc1ccc(Cl)cc1Cl)c1ccc2c(c1)OCCO2	28	45*	2	-26	19	34*
O=C(NCC1CCCN(Cc2cccc(F)c2)C1)c1cccc2ccccc12 (centres undefined)	17	12	19	22	-4	nt
COC1=CC(=O)C(OC)=C(OC)C1=O	nt	nt	nt	-17	nt	nt
CNc1ccc(Br)cc(C(=O)/C=C/c2cccc(OC)c2OC)c1=O	33	42*	6	0	20	34*
O=C(NCCCSc1ccccc1)c1cc(Br)ccc1O	42	46*	38	94*	16	19
CNC(=O)c1nc(C)n(-c2ccc(Cl)cc2Cl)n1	3	1	-5	0	6	nt
Cc1cccc(-n2c(C)cc(C(=S)N3CCOCC3)c2C)c1C	34	44*	12	7	15	24
CC(C)Cn1c(=O)c2ccccc2n2c(SCC(=O)N3c4ccccc4CC3C)nnc12 (centres undefined)	11	23	15	6	5	nt
O=C(O)c1cccc(NC(=O)c2ccc3c(c2)C(=O)N(C2CCCCC2)C3=O)c1	-14	-15	2	-26	14	nt
O=C(O/N=C/c1ccc(Br)cc1)c1ccc(F)cc1	-3	7	3	-18	-32	nt
Cc1ccc(N=c2c([N+](=O)[O-])nn(-c3ccccc3)n2O)c(C)c1	45	47*	4	-4	37	42*
COc1cccc(/C=C2/Oc3ccccc3N(CC(=O)NCC3CCCO3)C2=O)c1 (centres undefined)	15	32	19	-12	12	nt
Cc1cc(C)cc(NC(=O)Cc2ccc(S(=O)(=O)N3CCCC3)s2)c1	7	10	10	6	-2	nt
CCC(Oc1ccccc1)C(=O)Nc1ncc([N+](=O)[O-])s1 (centres undefined)	47	42*	21	-42	19	55*
COc1cc(CNC2CCCC2)c(Br)cc1OC1CCCC1	24	-28	31	0	13	nt
O=C(C[n+]1ccc(C(=O)c2ccccc2)cc1)Nc1ccccc1OC(F)F	-2	3	24	3	0	nt
CCOC(=O)c1cnn(-c2ccc(F)cc2)c1N	9	-12	8	0	-3	nt
C/C(=N\Nc1ccc(Cl)c(Cl)c1)c1ccc(-n2ccnc2)cc1	12	46*	30	-22	35	19
